In PubChem BioAssay (Tox21):
Results filed as inconclusive are left out. The source made the active and inactive calls. The call rests on the fitted dose curve; in most records, active means well fitted activation curve with a large enough effect in the repeat runs; inconclusive means weak or mixed curves; inactive means flat fitted curve, though single readings scatter.

Test: A CellTox Green Cytotoxicity Assay to monitor cytotoxicity in HEK293 cells - 16 hour (AID 1224888); further: nearly all actives have a fitted effect of over 35% in size
Conditions: CellTox Green fluorescence; series mostly up to 76.8 µM; activity change: at the top concentration
Description: National Center for Advancing Translational Sciences [NCATS]
NIH Chemical Genomics Center [NCGC]
U.S. Environmental Protection Agency [EPA]
National Institutes of Environmental Health Sciences [NIEHS]
National Toxicology Program [NTP]
Cell-based models are critical for drug discovery. Determining the natural cytotoxic effects resulting from test compounds is an essential research activity. A CellTox Green Cytotoxicity Assay to monitor cytotoxicity in real time of continues cell culture during 40 hours of the compound treatment was used to screen Tox21 10K library compounds in Hek293 cells. CellTox Green Cytotoxicity Assay is a nonlytic, homogeneous, biofluorescent method to measure cytotoxicity in cell culture after experimental manipulation. The assay system uses a proprietary asymmetric cyanine dye that is excluded from viable cells but preferentially stains the dead cell's DNA. […] Viable cells produce no appreciable increases in fluorescence. Therefore, the fluorescence signal produced by the binding interaction with dead cell DNA is proportional to cytotoxicity.
The mixture of Hek293 cell suspension and reagents were dispensed at 600cells/6 ul/well in 1536-well tissue culture treated black solid bottom plates using a Multidrop dispenser. After the assay plates were incubated at a 37 C/5% CO2 incubator for 5 hours, 23 nL of compounds dissolved in DMSO, positive and negative controls was transferred to the assay plate by a pintool work station. The plates were incubated at 37 C for 40 hours. The fluorescence intensity were measured at 0h, 8h, 16h, 24h, 32h and 40h time points using ViewLux plate reader during compound treatment.
On the % scale 0 is the no-effect control and ±100 the full control effect; potency means the concentration at half of the fitted maximal effect.

Compound | activity change | Potency
OCCN1CN(CCO)CN(CCO)C1 | 1.03% (inactive) | 
CC[N+](CC)(CC)Cc1ccccc1 | -0.681% (inactive) | 
O=C(O)CCCCCCC(=O)O | 5.01% (inactive) | 
COc1cc(C(C)C)c2c(c1)S(=O)(=O)N(COc1cc(=O)n3cccc(OCCN4CCCCC4)c3n1)C2=O | 2.2% [at 15.8 µM, hits give high values] (inactive) | 
C[n+]1c2cc(N)ccc2cc2ccc(N)cc21 (tested in a mixture with another compound) |  | 23.9 µM (active)
CCN(CC)CCCN(c1ccccc1)C1Cc2ccccc2C1 | 7.77% [at 35.3 µM, hits give high values] (inactive) | 
CC(C)c1ccc(O)c(C(C)C)c1 |  | 19.5 µM (active)
Cc1cnccn1 | -8.82% (inactive) | 
C=C(C)CCCC | 7.78% (inactive) | 
Clc1ccccc1CN1CCc2sccc2C1 | 6.21% [at 35.3 µM, hits give high values] (inactive) | 
O=C1OC(=O)c2ccc3c4c(ccc1c24)C(=O)OC3=O | 0.942% (inactive) | 
NC(=O)C(=O)N/N=C/c1ccc([N+](=O)[O-])o1 | -4.68% [at 35.3 µM, hits give high values] (inactive) | 
Clc1cc(Cl)c(-c2c(Cl)c(Cl)cc(Cl)c2Cl)cc1Cl | -16.6% [at 35.3 µM, hits give high values] (inactive) | 
Cc1ccc2ccc3cccc4ccc1c2c34 | 6.73% (inactive) | 
O=C=NCc1cccc(CN=C=O)c1 | -10.6% [at 15.8 µM, hits give high values] (inactive) | 
CN(C)c1ccc(N=Nc2ccccc2C(=O)O)cc1 | -20.6% (inactive) | 
CCOB(OCC)OCC | -21.5% (inactive) | 
SCCCCCCCCS | -1.3% (inactive) | 
CN(C)CCCN1c2ccccc2Sc2ccc(C(F)(F)F)cc21 | 20.9% [at 35.3 µM, hits give high values] (inactive) | 
COc1ccc2sc(C(=O)Nc3nnn[nH]3)c(OC(C)C)c2c1 | 1.04% (inactive) | 

Compound | activity change | Potency
OCCCc1cccnc1 | -7.17% (inactive) | 
O=C[C@H](O)[C@H](O)[C@H](O)CO | 0.605% (inactive) | 
CN1[C@@H]2CC[C@@H]1CC(OC(=O)C(CO)c1ccccc1)C2 (stereo not given in full) | 14.2% [at 35.3 µM, hits give high values] (inactive) | 
Cc1cccc(N(C)C)c1 | 0.113% (inactive) | 
COc1ccc(C#N)cc1 | -3.45% (inactive) | 
O=C1C=CC(=O)N1c1ccccc1 |  | 13.8 µM (active)
CCOC(=O)COc1ccc(C)cc1 | 4.48% (inactive) | 
CCCCCCCCCCCCCCCCCO | -22.1% [at 15.8 µM, hits give high values] (inactive) | 
CO[C@H]1C=CO[C@@]2(C)Oc3c(C)c(O)c4c(O)c(cc(O)c4c3C2=O)NC(=O)/C(C)=C\C=C/[C@H](C)[C@H](O)[C@@H](C)[C@@H](O)[C@@H](C)[C@H](OC(C)=O)[C@@H]1C | -29.4% (inactive) | 
CCC(=O)CC(C)CC (stereo not given) | 10.7% [at 0.29 µM, hits give high values] (inactive) | 
COc1cc(C=C2CCC/C(=C\c3ccc(O)c(OC)c3)C2=O)ccc1O | -3.63% [at 35.3 µM, hits give high values] (inactive) | 
C=C/C=C/C=C/CCCCC | -0.0444% [at 15.8 µM, hits give high values] (inactive) | 
CC1CCCNC1 (stereo not given) | -12.7% (inactive) | 
Cc1c(C)n(Cc2ccccc2)c2ccc(C(=O)OCCN(C)C)cc12 | 20.6% [at 35.3 µM, hits give high values] (inactive) | 
CC(=O)Oc1ccc(C2(c3ccc(OC(C)=O)cc3)Oc3ccccc3NC2=O)cc1 | -8.88% [at 35.3 µM, hits give high values] (inactive) | 
COC(=O)C1=C(C)NC(C)=C(C(=O)OCCCN2CCC(c3ccccc3)(c3ccccc3)CC2)C1c1cccc([N+](=O)[O-])c1 (stereo not given) | -6.22% [at 35.3 µM, hits give high values] (inactive) | 
Clc1ccc(C(Cn2ccnc2)OCc2ccsc2Cl)c(Cl)c1 (stereo not given) | 16.4% [at 35.3 µM, hits give high values] (inactive) | 
Cc1nc(Nc2ncc(C(=O)Nc3c(C)cccc3Cl)s2)cc(N2CCN(CCO)CC2)n1 | -1.39% [at 35.3 µM, hits give high values] (inactive) | 
CC1=C(/C=C/C(C)=C/C=C/C(C)=C/C(=O)Nc2ccc(O)cc2)C(C)(C)CCC1 |  | inactive
CC(NCCC(c1ccccc1)c1ccccc1)c1ccccc1 (stereo not given) |  | 21.3 µM (active)
